# aSyn UTR act: Activators via SNCA 5'UTR binding, MLPCN | alpha-synuclein 5'UTR reporter, activators screen | activity score, % (tested at 7.5 µM), hits read low | hit rate 7.1% among 300,000 | AID 1814; in the data active = activity score below about -60%
# The depositor's hits bear a star. These entries were drawn from the full list.
SMILES,aSyn UTR act
Oc1c(C2=NCCNC(C(F)(F)F)=C2)ccc2ccccc12,-193*
CC(/C=C/c1ccccc1F)=N\NC(=O)c1ccccc1,-144*
COc1cccc(NC(=S)NCc2cccs2)c1,-72*
O=C(CSc1ccc(-c2nc3ccccc3[nH]2)cn1)Nc1ccc2c(c1)OCCO2,-235*
COc1ccc2c(c1)CC/C(=C/c1ccco1)C2=O,-160*
CC(=O)c1ccc(NC(=O)COC(=O)c2ccccc2N=Nc2ccc(N(C)C)cc2)cc1,-101*
O=[N+]([O-])c1cccc(-c2ccc(SCc3ccccn3)nn2)c1,-97*
NC(=O)COc1ccc2oc(-c3ccccc3)cc(=O)c2c1,-166*
CCOC(=O)c1csc(NC(=O)c2cc3ccccc3o2)n1,-125*
CCOc1cccc(C(=O)Nc2cccc(C(C)=O)c2)c1,-151*
[O-][n+]1c2cc(C(F)(F)F)ccc2c2n1CCN=C2c1ccc(Cl)cc1,-65*
CCOc1ccc(/C=N/n2cc(-c3ccccc3)[nH]c2=S)cc1,-65*
O=C(c1ccc(Cl)cc1)C(CN1CCCCC1)c1ccccc1 (configuration not stated),-106*
COc1ccc(CCn2c(=N)c(C(=O)NC3CCCC3)cc3c(=O)n4ccccc4nc32)cc1OC,-62*
CCOC(=O)c1cccc(NC(=O)c2cccs2)c1,-65*
Cc1ccc(OCc2nc(-c3ccccc3)no2)c(C)c1,-212*
COc1cccc(C(=O)Nc2cccc(C(C)=O)c2)c1,-114*
COc1ccc(OCC(=O)Nc2nc3ccccc3[nH]2)cc1,-123*
O=C(c1cnn2cccnc12)N1CCN(c2ccccc2)CC1,-64*
O=C(CSc1nnc(NC(=O)c2ccccc2F)s1)NCC1CCCO1 (configuration not stated),-72*
Cc1cc(N/N=C/c2ccc3c(c2)OCO3)nc2ccccc12,-180*
Cc1cccc2nc(CSc3ccc(Cl)cc3)cn12,-118*
Cc1ccnc2nc(C(=O)Nc3ccc(N4CCOCC4)cc3)nn12,-73*
Cc1csc(SCC(=O)c2c(N)n(C)c(=O)n(C)c2=O)n1,-118*
Cc1cc(/C=N/Nc2nc(N)ncc2[N+](=O)[O-])c(C)n1-c1cccc(C(F)(F)F)c1,-117*
SMILES,aSyn UTR act
Cc1ccc(C)c(NC(=S)NNC(=O)c2sccc2C)c1,-69*
CNc1nnc(-c2cc3ccccc3oc2=O)s1,-78*
O=C(O)c1ccc(/C=C/C(=O)c2ccc3c(c2)OCCCO3)cc1,-135*
COc1ccc(C(=O)C[n+]2ccccc2/C=N/O)cc1,-82*
S=c1nc[nH]c2nc[nH]c12,67
CCCC(O)(CCC)C(=O)NN(C(=O)CCl)c1ccccc1,-69*
CCC(=O)Nc1cccc(-c2cnc3ccccc3n2)c1,-122*
Cc1cc(/C=N/NC(=O)c2cccs2)c(C)n1-c1cnccn1,-170*
Cc1cc(C(=O)Nc2sc(C)c(C)c2C#N)c(C)o1,-65*
Cc1cc(CN(C)C(=O)c2cc(COc3ccc(F)cc3Cl)on2)n[nH]1,-75*
Cc1ccc(/C=N/NC(=O)c2ccoc2C)o1,-137*
COc1ccc(NC(=O)Nc2ccc(F)cc2F)cc1,-139*
Cc1cc(NC(=O)c2noc3c2CCCCC3)no1,-168*
COC(=O)c1ccc(NC(=O)C(=O)N2CCCC2)cc1,-148*
c1ccc(CN2CCC(Nc3nc(-c4cccnc4)nc4ccccc34)CC2)cc1,-83*
COc1ccc(N=C(C)C2=C(O)CSC2=O)cc1,-72*
Cc1ccc2nc(-c3cccc(NC(=O)c4ccc5c(c4)OCCO5)c3)oc2c1,-87*
COc1ccc(CNC(=O)C2COc3ccccc3O2)cc1 (configuration not stated),-62*
C=CCc1c(C)nc(-c2ccccc2)nc1N/N=C(\C)c1ccc(N)cc1,-69*
Cc1ccc(C(=O)Nc2ncc(Cc3ccc(SC(F)F)cc3)s2)cc1,-163*
Cc1csc(NC(=O)c2ccc(COc3ccccc3)o2)n1,-136*
CCOC(=O)N1CCc2c(sc(NC(=O)C3COc4ccccc4O3)c2C(N)=O)C1 (configuration not stated),-109*
Cc1cccc(C)c1OCc1cc(C(=O)NC2CCC2)no1,-66*
O=C(Nc1ccc(OCc2ccccc2Cl)cc1)c1cccnc1,90
NC(=O)c1ccccc1NC(=O)c1ccc2c(c1)OCO2,-152*
SMILES,aSyn UTR act
CCOC(=O)N1CCN(C(=O)c2cc(COc3c(F)cccc3F)on2)CC1,-151*
O=C(Nc1nc(-c2ccc3c(c2)OCCO3)cs1)C1CCCC1,-151*
CN(CC(=O)NCCc1ccccc1)Cc1ccco1,-81*
Fc1ccc(/C=N/Nc2cc(N3CCOCC3)ncn2)cc1,-88*
O=C(Cn1cc(SCc2ccccc2Cl)c2ccccc21)N1CCOCC1,-163*
Fc1ccccc1-c1nc(-c2ccncc2)no1,-116*
Cc1cccc2c(=O)c(C(=O)NCc3cccs3)c[nH]c12,-110*
COC(=O)/C=C/COc1ccccc1[N+](=O)[O-],-63*
CCCCS/C(N)=N/N=C/c1cc(C)ccc1O,-76*
CCOc1ccc2nc(SCC3CC3(Cl)Cl)[nH]c2c1 (configuration not stated),-153*
CCC/C=N/Nc1nc2ccccc2s1,-244*
CCN(CC)c1ccc(NC(=O)c2ccc3c(c2)OCO3)cc1,-133*
Clc1ccc(-c2nc3ccccn3c2CN2CCCCC2)cc1,-101*
COCCNc1nc2sc3c(c2c(=O)n1Cc1ccco1)CCCCC3,-72*
CC(C)C[C@H](NC(=O)c1nc[nH]c1C(=O)N[C@@H](CC(C)C)C(=O)OC(C)(C)C)C(=O)OCc1ccccc1,61
CCN(CC)S(=O)(=O)c1ccc(N/N=C(\C)c2ccc(OC)cc2O)nc1,78
COC(=O)C(Cc1ccc(OC(=O)c2ccccc2Cl)cc1)N1Cc2ccccc2C1=O (configuration not stated),-88*
O=C(NCCc1ccccc1)c1coc(=O)c(Br)c1,-77*
COc1ccc(/C=C/C(=O)c2cc(F)ccc2OC(=O)c2ccccc2C)cc1OC,82
O=C(Cc1sc(Nc2ccccc2)nc1-c1ccccc1)NCc1ccccn1,-182*
Cc1ccccc1C(=O)Nc1cccc(-c2ccc(N3CCOCC3)nn2)c1,-65*
CCC(C)NC(=O)c1cc2cc3ccc(OC)cc3nc2o1 (configuration not stated),-147*
Cc1cccc(N2CCN(C(=O)CN3C(=O)C4CC=CCC4C3=O)CC2)c1C (configuration not stated),-113*
CC(C)n1cc(/C=N/Nc2ccc(C(=O)O)cc2)c2ccccc21,-79*
CCCNC(=O)C(=O)Nc1ccc(N(C)C)cc1,-126*
SMILES,aSyn UTR act
Cc1cccc(SCC(=O)Nc2ccc3c(c2)OCCO3)c1,-117*
CCN1CCN(/C=N/c2nc3c(s2)CCCC3)CC1,66
Clc1cccc(CSc2ccc(-c3ccco3)nn2)c1,-84*
Cc1ccc(NC(=O)c2cc3ccccc3cc2O)cc1,-179*
Cc1cccc(N=c2oc3cc(O)ccc3cc2C(N)=O)c1,-77*
CN(C(=O)c1ccco1)c1nnc(C23CC4CC(CC(C4)C2)C3)s1,-144*
